Laboratory results taken from PMC7862700, “An all-to-all approach to the identification of sequence-specific readers for epigenetic DNA modifications on cytosine”.

Target: T1, ETV2 (Homo sapiens, UniProt O00321 1-342)
T1 sequence: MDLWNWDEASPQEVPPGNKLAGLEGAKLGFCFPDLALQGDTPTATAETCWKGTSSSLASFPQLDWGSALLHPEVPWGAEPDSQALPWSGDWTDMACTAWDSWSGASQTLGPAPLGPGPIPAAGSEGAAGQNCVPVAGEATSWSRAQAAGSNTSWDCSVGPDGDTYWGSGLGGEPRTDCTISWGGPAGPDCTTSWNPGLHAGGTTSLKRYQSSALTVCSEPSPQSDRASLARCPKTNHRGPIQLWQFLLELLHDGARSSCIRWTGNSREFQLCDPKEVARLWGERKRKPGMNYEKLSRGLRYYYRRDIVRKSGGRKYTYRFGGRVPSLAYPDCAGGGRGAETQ
Test: DAPPL (digital affinity profiling via proximity ligation, sequencing); 10 mM Tris-HCl pH 7.5, 50 mM NaCl, 1 mM DTT, 4% glycerol, room temperature, 30 min; GST-TFs on glutathione beads, 16-mer random dsDNA library, 0.1% formaldehyde crosslink after washing; high values mean tight binding
Details: protein: recombinant; tags: N-terminal GST; dsDNA, one strand shown
Method in brief: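 Binding signal is defined as a hexamer's read frequency for one factor over its frequency for the tag-only sample. To obtain reads, GST-fused human transcription factors were expressed in yeast, captured on glutathione beads, barcoded with DNA and pooled with that sample. Pools met 200 nmole of a 16-mer random double-stranded DNA library in Tris/NaCl/DTT/glycerol buffer for 30 min at room temperature before washing, 0.1% formaldehyde crosslinking, proximity ligation (BsaI/T4 ligase, 1 h, 37 °C), PCR and Illumina NextSeq500 sequencing.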

Sequence	binding signal
ATTGAT	1.3 fold enrichment (6-mer frequency, TF over GST control)
CATCTA	1.1 fold enrichment (6-mer frequency, TF over GST control)
CTGATT	1.21 fold enrichment (6-mer frequency, TF over GST control)
CGAATA	1.29 fold enrichment (6-mer frequency, TF over GST control)
AAGAAA	1.18 fold enrichment (6-mer frequency, TF over GST control)
AGTATT	1.07 fold enrichment (6-mer frequency, TF over GST control)
TAAATG	1.31 fold enrichment (6-mer frequency, TF over GST control)
TTTTGT	1.28 fold enrichment (6-mer frequency, TF over GST control)
TCTGCT	1.53 fold enrichment (6-mer frequency, TF over GST control)
TTGAAA	1.28 fold enrichment (6-mer frequency, TF over GST control)
ACAATA	1.2 fold enrichment (6-mer frequency, TF over GST control)
CCTAAG	1.08 fold enrichment (6-mer frequency, TF over GST control)
CTCAAT	1.4 fold enrichment (6-mer frequency, TF over GST control)
TACATA	1.24 fold enrichment (6-mer frequency, TF over GST control)
TATTTT	1.45 fold enrichment (6-mer frequency, TF over GST control)
TTAATG	1.31 fold enrichment (6-mer frequency, TF over GST control)
ATCGAT	1.08 fold enrichment (6-mer frequency, TF over GST control)
TCCATT	1.19 fold enrichment (6-mer frequency, TF over GST control)
CGTTAA	1.36 fold enrichment (6-mer frequency, TF over GST control)
TCTAGC	1.19 fold enrichment (6-mer frequency, TF over GST control)

Sequence	binding signal
ATGCTA	1.43 fold enrichment (6-mer frequency, TF over GST control)
TTATGT	1.13 fold enrichment (6-mer frequency, TF over GST control)
TCTTGA	1.2 fold enrichment (6-mer frequency, TF over GST control)
ATGCTT	1.29 fold enrichment (6-mer frequency, TF over GST control)
CATCCT	1.63 fold enrichment (6-mer frequency, TF over GST control)
ACTGAT	1.19 fold enrichment (6-mer frequency, TF over GST control)
TTACTC	1.37 fold enrichment (6-mer frequency, TF over GST control)
TTGCCC	1.25 fold enrichment (6-mer frequency, TF over GST control)
ACGTCC	1.39 fold enrichment (6-mer frequency, TF over GST control)
AATGTT	1.43 fold enrichment (6-mer frequency, TF over GST control)
AATAGT	1.17 fold enrichment (6-mer frequency, TF over GST control)
CCAATC	1.16 fold enrichment (6-mer frequency, TF over GST control)
GTATCC	1.78 fold enrichment (6-mer frequency, TF over GST control)
ACAATT	1.29 fold enrichment (6-mer frequency, TF over GST control)
TTCTTT	1.27 fold enrichment (6-mer frequency, TF over GST control)
TAAAAC	1.17 fold enrichment (6-mer frequency, TF over GST control)
TCCTTC	2.47 fold enrichment (6-mer frequency, TF over GST control)
TTCGTA	1.37 fold enrichment (6-mer frequency, TF over GST control)
TAGCTA	1.27 fold enrichment (6-mer frequency, TF over GST control)
TATTTG	1.27 fold enrichment (6-mer frequency, TF over GST control)
